Assay results: PubChem BioAssay AID2845 (The Scripps Research Institute Molecular Screening Center, 2010)
The campaign covered roughly 2,300 compounds. About 2,000 (87%) were called active. No stated cut-off is given here; in the data, active means activation above about 49%; inactive means the rest. So high a share suggests a set chosen from earlier hits. A selection follows.

What follows are molecules tested against Aryl hydrocarbon receptor (Homo sapiens) (UniProt P35869) (assay: activators of human aryl hydrocarbon receptor reporter – cell-based, luminescence, luciferase reporter, confirmation (AID 2845;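 further: HepG2 hepatoma cells carrying a DRE-driven firefly luciferase reporter; 0% = vehicle wells and 100% = reference agonist wells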)). Conditions: human cells, AHR-responsive luciferase reporter, at 9 µM, active compounds read high.
Sequence of Aryl hydrocarbon receptor (Homo sapiens) (P35869 whole entry, looked up): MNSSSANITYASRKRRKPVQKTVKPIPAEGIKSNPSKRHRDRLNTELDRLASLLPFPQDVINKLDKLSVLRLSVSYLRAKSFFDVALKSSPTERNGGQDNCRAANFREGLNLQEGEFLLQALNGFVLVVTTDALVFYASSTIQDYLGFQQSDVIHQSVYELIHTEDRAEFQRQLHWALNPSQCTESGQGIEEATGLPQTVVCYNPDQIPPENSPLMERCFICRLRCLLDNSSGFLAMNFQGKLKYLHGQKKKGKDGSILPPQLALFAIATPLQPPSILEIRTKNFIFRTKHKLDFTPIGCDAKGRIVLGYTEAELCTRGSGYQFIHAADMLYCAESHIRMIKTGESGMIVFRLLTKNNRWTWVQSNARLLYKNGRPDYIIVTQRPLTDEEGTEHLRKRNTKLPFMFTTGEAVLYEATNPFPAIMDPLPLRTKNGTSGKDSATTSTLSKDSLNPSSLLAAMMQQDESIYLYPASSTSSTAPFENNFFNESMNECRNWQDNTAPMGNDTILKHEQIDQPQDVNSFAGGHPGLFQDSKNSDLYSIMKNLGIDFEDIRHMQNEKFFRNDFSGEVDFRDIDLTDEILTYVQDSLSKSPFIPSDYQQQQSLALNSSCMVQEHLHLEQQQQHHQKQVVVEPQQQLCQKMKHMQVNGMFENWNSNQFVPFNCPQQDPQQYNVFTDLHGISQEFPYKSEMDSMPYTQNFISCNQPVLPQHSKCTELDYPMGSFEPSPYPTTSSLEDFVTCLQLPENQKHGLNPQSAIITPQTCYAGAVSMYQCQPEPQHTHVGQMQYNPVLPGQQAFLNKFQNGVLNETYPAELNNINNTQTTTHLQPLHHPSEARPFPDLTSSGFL

Row | SMILES | activation
1 | Cc1ccc(NC(=O)NNC(=O)c2sccc2-n2cccc2)cc1 | 101% (active)
2 | CN(C)S(=O)(=O)Oc1ccccc1C(=O)Nc1ccccc1Cl | 99.1% (active)
3 | CCOc1ccccc1NC(=O)c1cccnc1 | 121% (active)
4 | C/C(CC1CC(C)(C)OC1=O)=N/Nc1nc(-c2ccccc2)cs1 (configuration not stated) | -2.24% (inactive)
5 | Cn1nc(-c2ccc(Cl)cc2)c2cc(C(=O)NCc3ccco3)sc21 | 148% (active)
6 | O=C(N/N=C/c1ccco1)c1ccc(C(=O)N/N=C/c2ccco2)o1 | 73.2% (active)
7 | O=C(Nc1cccc(Br)c1)c1ccc2snnc2c1 | 74.4% (active)
8 | C/C(=N/NC(=S)Nc1ccccc1)c1ccc2c(c1)OCO2 | 16% (inactive)
9 | COc1ccc(OC)c(-c2csc(-c3cccs3)n2)c1 | 94.4% (active)
10 | Nc1[nH][nH]c(=O)c1N=Nc1ccc2c(c1)OCO2 | 74.9% (active)
11 | COc1ccc(NC(=O)c2ccco2)cc1NC(=O)c1ccc(C#N)cc1F | 71.7% (active)
12 | Cn1cc(Cl)c(C(=O)NNC(=S)Nc2cccc(Cl)c2)n1 | 75.4% (active)
13 | S=c1[nH]nc(-c2cc(-c3ccsc3)n[nH]2)n1-c1ccccc1 | 103% (active)
14 | O=C(NCCCn1ccnc1)c1cc(-c2ccccc2)on1 | 323% (active)
15 | COc1ccc(C2NC(=O)c3ccccc3N2)cc1 (configuration not stated) | 39.3% (inactive)
16 | COc1ccccc1N1CCN(C(=O)c2cc3c(-c4ccc(Cl)cc4)nn(C)c3s2)CC1 | 102% (active)
17 | O=C(Nc1ccc(-c2csc(Nc3cccc(C(F)(F)F)c3)n2)cc1)c1cccc(C(F)(F)F)c1 | 4.55% (inactive)
18 | Cn1c(SCC(=O)c2ccccc2)ncc(C(=O)Nc2ccc(F)cc2)c1=O | 120% (active)
19 | Clc1ccc(Nc2nc(-c3cccs3)cs2)nc1 | 141% (active)
20 | OCCNc1nc(Nc2ccc(Cl)c(Cl)c2)nc2ccccc12 | 83.8% (active)
21 | NNc1nc2c(Cl)cccc2s1 | 57.5% (active)
22 | COc1cc2ccccc2cc1C(=O)Nc1ccc(N2CCOCC2)cc1 | 118% (active)

Row | SMILES | activation
23 | S=c1nc2ccccc2c2nc(-c3cccnc3)[nH]n12 | 125% (active)
24 | CCOC(=O)c1nc(-c2ccc3c(c2)OCO3)[nH]c1C | 68.3% (active)
25 | O=C(Nc1ccc(Cl)cn1)c1cnn2cccnc12 | 179% (active)
26 | O=C(CCCCn1c(=O)[nH]c2ccccc2c1=O)NCc1ccc2c(c1)OCO2 | 56.1% (active)
27 | COc1cccc(OC)c1C(=O)Nc1ccc(N2CCCCC2)cc1 | 80.7% (active)
28 | Cc1ccc(Cl)cc1NC(=O)C1CCCN(c2cnccn2)C1 (configuration not stated) | 90.8% (active)
29 | CSc1ccc(C#N)cc1NC(=O)c1ccc(Cl)cc1 | 86.5% (active)
30 | CN(C)c1nc(Nc2ccc(Cl)c(Cl)c2)nc(N(C)C)n1 | 129% (active)
31 | Cn1c(C(=O)NCCc2ccsc2)cc2c(=O)n(C)c3ccccc3c21 | 65.4% (active)
32 | CC1Cc2ccccc2N1C(=O)CSc1nnc(C2CC2)n1C (configuration not stated) | 47.2% (active)
33 | Cc1ccc(NC(=O)Nc2cccnc2)cc1 | 67.7% (active)
34 | COCCNc1nc(-c2ccccc2)nc2c1oc1ccccc12 | 121% (active)
35 | O=C(NC1CC1)C1=C[C@H](c2c[nH]c3ccccc23)C[C@H](OCc2ccc(CO)cc2)O1 | 27.6% (inactive)
36 | COc1ccc2nc(Nc3nc(-c4ccncc4)cs3)sc2c1 | 101% (active)
37 | O=C(Nc1cc(S(=O)(=O)Nc2ccc(Cl)cc2)ccc1O)c1ccc(F)cc1F | 103% (active)
38 | Cc1noc(C)c1/C=N/Nc1ccc2ccccc2n1 | 176% (active)
39 | C(=N\Nc1ccc2ccccc2n1)/c1ccc2c(c1)OCO2 | -10.8% (inactive)
40 | CCn1c2ccccc2c2cc(NC(=O)C/C(C)=N/NC(=O)c3ccccc3N)ccc21 | 61.5% (active)
41 | Cc1ccnc(-n2sc3ccccc3c2=O)n1 | 55.4% (active)
42 | Cc1cccc(Nc2nc(-c3ccccc3)cs2)n1 | 131% (active)
43 | NS(=O)(=O)c1ccc(-c2ccc(/C=C3\SC(=O)NC3=O)o2)cc1 | 116% (active)
44 | Cc1cc(N2CCOCC2)nc(-c2ccc(Br)cc2)n1 | 60.3% (active)

Row | SMILES | activation
45 | C=CCNC(=O)CSc1nc2sc(C)c(C)c2c(=O)[nH]1 | 53% (active)
46 | CC(C)n1ncc2c(C(=O)Nc3ccc(CC#N)cc3)cc(C3CC3)nc21 | 25.4% (inactive)
47 | Brc1ccc(-c2noc(-c3ccccc3)n2)o1 | 162% (active)
48 | O=C(Nc1cccc(Cl)c1)C1CCCN(c2cnccn2)C1 (configuration not stated) | 73% (active)
49 | CC(C)C(=O)Nc1c(C(=O)c2ccc(F)cc2)oc2ccccc12 | 84.4% (active)
50 | COc1ccccc1NC(=O)C1=C(C)NC2=C(C(=O)CCC2)C1c1ccc(C)o1 (configuration not stated) | 110% (active)
51 | Brc1ccc(C2=CC(c3ccco3)n3ncnc3N2)cc1 (configuration not stated) | 90.4% (active)
52 | O=C(CC1Nc2ccccc2NC1=O)Nc1ccccc1 (configuration not stated) | 119% (active)
53 | CCC(=O)NC(=S)Nc1ccc(NC(=O)c2ccco2)c(Cl)c1 | 82% (active)
54 | CC(C(=O)N=Nc1c(O)n(C)c2ccc(Br)cc12)n1cnc2ccccc2c1=O (configuration not stated) | 73.7% (active)
55 | NC(=O)Nc1ccccc1C(=O)NCCc1ccccc1 | 106% (active)
56 | CNC(=O)c1ccc2nc(NC(C)=O)sc2c1 | 22.7% (inactive)
57 | C=CCOc1c(Br)cc(/C=N\n2nnnc2N)cc1OC | 77.9% (active)
58 | Cc1cc(O)c(C(=O)/C=C/c2c(F)c(F)c(F)c(F)c2F)c(=O)o1 | 69.7% (active)
59 | N#C/C(=C(/O)COc1cccc2ccccc12)c1nc2ccccc2[nH]1 | 84.1% (active)
60 | COc1ccc(Nc2nnc(C)c3ccccc23)cc1 | 82.5% (active)
61 | CCCCC(=O)Nc1ccc(C(=O)Nc2cc(C(F)(F)F)ccc2Cl)cc1 | 92.7% (active)
62 | COc1cc(/C=N/N=C(\N)c2nonc2N)cc(OC)c1OC | 101% (active)
63 | Cc1nn(Cc2ccc(Cl)cc2)c(Cl)c1/C=N/NC(=O)c1cccnc1 | 74.2% (active)
64 | CC(=O)Nc1ccc(-c2nc3ccccc3o2)cc1 | -4.38% (inactive)
65 | O=C(Cn1c(NCCO)nc2ccccc21)c1ccc(Cl)cc1Cl | 115% (active)
66 | O=C(Nn1c(-c2ccc(Cl)cc2)nc2ccccc2c1=O)c1cccnc1Cl | 28.5% (inactive)

Row | SMILES | activation
67 | CCc1nc(Nc2ccc3nccnc3c2)c2oc3ccccc3c2n1 | 120% (active)
68 | Cc1cccc(NC(=O)Nc2ccc3c(c2)OCO3)n1 | 123% (active)
69 | Cc1nn(-c2ccccc2)c2[nH]c(C(F)(F)F)cc(=O)c12 | 52.9% (active)
70 | CCNC(=S)N1CCC(c2nc3cc(C)c(C)cc3[nH]2)CC1 | 25.5% (inactive)
71 | Brc1ccc(C2CC(c3ccccc3)=Nc3ccccc3N2)cc1 (configuration not stated) | 80.8% (active)
72 | COc1cccc(-c2nc3cc(C)ccc3o2)c1 | 47% (active)
73 | CCOC(=O)c1ccc2[nH]c3c(c2c1)CCCC3NC=O (configuration not stated) | 89.1% (active)
74 | COc1ccccc1Nc1ncnc2c1oc1ccccc12 | 132% (active)
75 | O=C(Nc1ccc(C2CC2(Cl)Cl)cc1)c1cccc([N+](=O)[O-])c1 (configuration not stated) | 96.2% (active)
76 | Cc1ccnc(NC(=O)c2ccc(Cl)c([N+](=O)[O-])c2)c1 | 60.8% (active)
77 | CCn1ccnc1CN(C)Cc1nc(-c2ccc3c(c2)OCO3)no1 | 79.9% (active)
78 | CCn1c(NC(=O)c2nn(C)cc2Br)nc2ccccc21 | 70.7% (active)
79 | CCSc1ccccc1C(=O)Nc1ccc2c(c1)OCO2 | 101% (active)
80 | c1cnc(N2CCN(c3ccc4ccccc4n3)CC2)nc1 | 96.5% (active)
81 | COc1cc(NC(=O)c2ccc(-c3csc(C)n3)cc2)c(OC)cc1Cl | 119% (active)
82 | COc1ccc(Cl)cc1C(=O)Nc1ccc(N(C)C(C)=O)cc1 | 78.6% (active)
83 | Cc1c(C(=O)NCC(c2ccco2)N2CCCC2)oc2ccc(Cl)cc12 (configuration not stated) | 75.5% (active)
84 | Cc1nc2sc(C(=O)c3ccccc3)c(N)c2c2c1CCCC2 | 97.5% (active)
85 | O=C(Nc1ccc(C(F)(F)F)cc1)c1cccc(-n2cnnn2)c1 | 106% (active)
86 | O=C(N/N=C/c1c[nH]c2ccccc12)c1cc2ccccc2o1 | 42.3% (inactive)
87 | CCC(C)NCC(=O)Nc1ccc([N+](=O)[O-])cc1C(=O)Nc1ccccc1F (configuration not stated) | 88.2% (active)
88 | CC(C)n1cnc2c(Nc3cccc(Cl)c3)nc(N(CCO)CCCO)nc21 | 11.4% (inactive)

Row | SMILES | activation
89 | O=C(CSc1ccccn1)Nc1nc2c(ccc3ccccc32)s1 | 130% (active)
90 | C/C(=N\NC(=O)CNc1cccc2ccccc12)c1ccc(Br)s1 | 79.5% (active)
91 | C/C(=N\NC(=O)c1cccnc1)c1ccc(-n2ccnc2)cc1 | 86.3% (active)
92 | Cc1ccc(-c2nc(C#N)c(NCCCn3ccnc3)o2)cc1 | 107% (active)
93 | CCN(CC)C(=O)Oc1ccc(Br)cc1C(=O)Nc1ccc(F)c(Cl)c1 | 124% (active)
94 | O=C(CSc1cccc2cccnc12)N/N=C/c1cccnc1 | 21.4% (inactive)
95 | COc1cc(CNCc2ccc3c(c2)OCO3)c([N+](=O)[O-])cc1OC | 87.3% (active)
96 | Cc1csc(NC(=S)Nc2cccc(Cl)c2)n1 | 98.7% (active)
97 | O=C(Cn1cncn1)N/N=C/c1c2ccccc2cc2ccccc12 | 73.7% (active)
98 | COc1cccc(-n2c(SCC(=O)NC3CCCCC3)nc3n[nH]c(C)c3c2=N)c1 | 83.7% (active)
99 | Cc1cccc(N=Nc2c(O)[nH]c3ccc(F)cc23)c1 | 147% (active)
100 | CCOC(=O)N1CCN(C(=O)c2cc3c(-c4ccc(Cl)cc4)nn(C)c3s2)CC1 | 85.9% (active)
101 | O=C(Nc1ccc(OC(F)(F)F)cc1)c1ccc2c(c1)no[n+]2[O-] | 127% (active)
102 | COc1ccc(C(=O)Nc2ccccc2C(=O)N/N=C/c2ccccc2OC)cc1 | 66.5% (active)
103 | Cc1nn2c3cc(N4CCOCC4)ccc3nc2c2ccccc12 | 85% (active)
104 | Cc1cccc(NC(=O)c2ccc3ccccc3n2)n1 | 128% (active)
105 | COc1ccc(Nc2nc(-c3ccccc3)cs2)cc1 | 91.2% (active)
106 | Cc1nnc(NC(=O)/C=C/c2ccco2)s1 | 127% (active)
107 | CSc1ncccc1C(=O)Nc1nc2ccc(F)cc2s1 | -8.12% (inactive)
